According to PubChem BioAssay (NCI):
About 79,000 compounds went through this panel and 15% of them were active in at least one assay; those are over-represented in the sample as a whole. A number with no mark means an inactive call. Activity calls are given as the source filed them. Rule as the data show it: active = growth inhibition above about 70%; inactive = the rest.

What was measured:
[1] = NCI Yeast Anticancer Drug Screen. Data for the rad52 strain (AID 147);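 also: 0% = growth of vehicle-treated control cultures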; settings: S. cerevisiae rad52 mutant growth inhibition, hits give high values
How it was run: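 Compounds are applied to a genetically defined yeast strain lacking normal DNA damage repair, and inhibition of growth is expressed relative to cultures given vehicle only.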

[2] = NCI Yeast Anticancer Drug Screen. Data for the wt1 strain (AID 149);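 also: 0% = growth of vehicle-treated wt1 cultures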; settings: S. cerevisiae wt1 strain (SPY 50644) growth inhibition, hits give high values
How it was run: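 wt1 yeast, compound-treated; % growth inhibition vs vehicle control.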

[3] = NCI Yeast Anticancer Drug Screen. Data for the rad50EPP+ strain (AID 151);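 also: 0% = growth of vehicle-treated control cultures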; settings: S. cerevisiae rad50 mutant strain, hits give high values
How it was run: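 Compounds were applied to the rad50EPP+ yeast strain, which bears a defined DNA repair alteration, and growth inhibition was determined relative to vehicle-treated cultures.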

[4] = NCI Yeast Anticancer Drug Screen. Data for the rad50 strain (AID 155);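 also: 0% = growth of vehicle-only cultures of the same strain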; settings: S. cerevisiae rad50 strain growth inhibition, hits give high values
How it was run: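 Genetically altered yeast (DNA repair pathway); compound treatment; growth inhibition vs vehicle ctrl.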

[5] = NCI Yeast Anticancer Drug Screen. Data for the mec2-1 strain (AID 157); settings: S. cerevisiae mec2-1 strain, hits give high values
How it was run: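 Strain: mec2-1 (DNA repair/cell cycle alteration). Compound exposure, then growth measured; inhibition expressed relative to vehicle.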

[6] = NCI Yeast Anticancer Drug Screen. Data for the rad14 strain (AID 159);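 also: 0% = growth of vehicle-treated control cultures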; settings: S. cerevisiae rad14 strain growth inhibition, hits give high values
How it was run: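 Test compounds were applied to a repair-deficient yeast strain. Its growth was then compared with that of cultures given vehicle alone, and inhibition was expressed relative to those controls.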

[7] = NCI Yeast Anticancer Drug Screen. Data for the sgs1 mgt1 strain (AID 161);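 also: 0% = growth of cultures given vehicle only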; settings: S. cerevisiae sgs1 mgt1 strain, hits give high values
How it was run: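 Read-out: growth inhibition vs vehicle controls. Cells: mutant yeast strain deficient in DNA damage repair.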

[8] = NCI Yeast Anticancer Drug Screen. Data for the cln2 rad14 strain (AID 165);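 also: 0% = growth equal to vehicle treated cultures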; settings: S. cerevisiae cln2 rad14 strain, hits give high values
How it was run: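 Compounds are applied to the cln2 rad14 yeast strain, and growth is then compared with that of vehicle-treated cultures to give inhibition.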

[9] = NCI Yeast Anticancer Drug Screen. Data for the bub3 strain (AID 167); settings: S. cerevisiae bub3 mutant strain, hits give high values
How it was run: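 Yeast carrying a defined mutation is treated with each compound, and growth is compared with that of vehicle-exposed cells to give inhibition.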

[10] = NCI Yeast Anticancer Drug Screen. Data for the wt2 strain (AID 169);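 also: 0% = growth of vehicle-treated yeast cultures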; settings: S. cerevisiae wt2 strain growth inhibition, hits give high values
How it was run: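 This strain belongs to a panel of yeast strains with defined genetic alterations in DNA damage repair or cell cycle control. Compounds are applied, and growth inhibition is measured against vehicle-treated cultures.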

[11] = NCI Yeast Anticancer Drug Screen. Data for the mlh1 strain (AID 171);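 also: 0% = growth of vehicle-treated control cultures of the same strain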; settings: S. cerevisiae mlh1 strain growth inhibition, hits give high values
How it was run: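 Growth of the mutant yeast strain after compound exposure, expressed as inhibition relative to vehicle-only controls.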

[12] = NCI Yeast Anticancer Drug Screen. Data for the sgs1 strain (AID 173);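 also: 0% = growth of vehicle-only control cultures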; settings: S. cerevisiae sgs1 mutant, hits give high values
How it was run: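 Growth of a yeast strain bearing a defined genetic alteration is measured after compound treatment. Inhibition is expressed relative to vehicle-only controls.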

[13] = NCI Yeast Anticancer Drug Screen. Data for the mlh1 rad18 strain (AID 175); settings: S. cerevisiae mlh1 rad18 strain growth inhibition, hits give high values
How it was run: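 Read-out is yeast growth inhibition, calculated against vehicle-only controls. The compound was applied to a strain engineered with DNA damage repair alterations.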

[14] = NCI Yeast Anticancer Drug Screen. Data for the mgt1 strain (AID 153); settings: S. cerevisiae mgt1 mutant growth inhibition, hits give high values
How it was run: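 Strain: mgt1 yeast, one of a set carrying defined DNA damage repair or cell cycle control alterations. Compound-treated growth compared with vehicle.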

[15] = NCI Yeast Anticancer Drug Screen. Data for the CLN2oe strain (AID 163);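 also: 0% = growth of vehicle-only control cultures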; settings: S. cerevisiae CLN2oe strain, hits give high values
How it was run: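 Growth of a genetically modified yeast strain is measured after compound exposure and compared with cultures given vehicle alone.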

[16] = NCI Yeast Anticancer Drug Screen. Data for the rad18 strain (AID 177); settings: S. cerevisiae rad18 mutant growth inhibition, hits give high values
How it was run: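 Growth of the mutant yeast strain after compound exposure, normalised to vehicle-only cultures.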

[17] = at 5.0 µM (retest, dose inferred, filed as 0.5)
[18] = at 50.0 µM (retest, dose inferred, filed as 5.0)

Cc1cc(C)c(S(=O)(=O)c2ccc(Cl)cc2)c(C)c1
growth inhibition ([1]; at 1.2 µM): -3% | growth inhibition ([1]; at 3.7 µM): -4% | growth inhibition ([1]; at 11.0 µM): -2% | growth inhibition ([1]; at 33.0 µM): 7% | growth inhibition ([1]; at 100.0 µM): 29% | growth inhibition ([2]; at 1.2 µM): -5% | growth inhibition ([2]; at 3.7 µM): -10% | growth inhibition ([2]; at 11.0 µM): -16% | growth inhibition ([2]; at 33.0 µM): -14% | growth inhibition ([2]; at 100.0 µM): -4% | growth inhibition ([3]; at 1.2 µM): -1% | growth inhibition ([3]; at 3.7 µM): 9% | growth inhibition ([3]; at 11.0 µM): 20% | growth inhibition ([3]; at 33.0 µM): 13% | growth inhibition ([3]; at 100.0 µM): 21% | growth inhibition ([4]; at 1.2 µM): 0% | growth inhibition ([4]; at 3.7 µM): 3% | growth inhibition [4, 17]: -7% | growth inhibition ([4]; at 11.0 µM): 6% | growth inhibition ([4]; at 33.0 µM): 8% | growth inhibition [4, 18]: 3% | growth inhibition ([4]; at 50.0 µM): 62.4% | growth inhibition ([4]; at 100.0 µM): 49% | growth inhibition ([5]; at 1.2 µM): -5% | growth inhibition ([5]; at 3.7 µM): -10% | growth inhibition [5, 17]: -5% | growth inhibition ([5]; at 11.0 µM): -16% | growth inhibition ([5]; at 33.0 µM): -16% | growth inhibition [5, 18]: 19% | growth inhibition ([5]; at 50.0 µM): 48% | growth inhibition ([5]; at 100.0 µM): 13% | growth inhibition ([6]; at 1.2 µM): -5% | growth inhibition ([6]; at 3.7 µM): -8% | growth inhibition ([6]; at 11.0 µM): -10% | growth inhibition ([6]; at 33.0 µM): -8% | growth inhibition ([6]; at 100.0 µM): 20% | growth inhibition [7, 17]: -3% | growth inhibition [7, 18]: 17% | growth inhibition ([7]; at 50.0 µM): 77.1% (active) | growth inhibition [8, 17]: -9% | growth inhibition [8, 18]: -16% | growth inhibition ([8]; at 50.0 µM): -10.4% | growth inhibition ([9]; at 1.2 µM): -3% | growth inhibition ([9]; at 3.7 µM): 4% | growth inhibition [9, 17]: 5% | growth inhibition ([9]; at 11.0 µM): 11% | growth inhibition ([9]; at 33.0 µM): 19% | growth inhibition [9, 18]: 20% | growth inhibition ([9]; at 50.0 µM): 80.9% (active) | growth inhibition ([9]; at 100.0 µM): 48% | growth inhibition ([10]; at 1.2 µM): -5% | growth inhibition ([10]; at 3.7 µM): -7% | growth inhibition ([10]; at 11.0 µM): -8% | growth inhibition ([10]; at 33.0 µM): -6% | growth inhibition ([10]; at 100.0 µM): 18% | growth inhibition ([11]; at 1.2 µM): -8% | growth inhibition ([11]; at 3.7 µM): -6% | growth inhibition ([11]; at 11.0 µM): -6% | growth inhibition ([11]; at 33.0 µM): -5% | growth inhibition ([11]; at 100.0 µM): 30% | growth inhibition ([12]; at 1.2 µM): -8% | growth inhibition ([12]; at 3.7 µM): 0% | growth inhibition ([12]; at 11.0 µM): 0% | growth inhibition ([12]; at 33.0 µM): 7% | growth inhibition ([12]; at 100.0 µM): 46% | growth inhibition [13, 17]: -6% | growth inhibition [13, 18]: 1% | growth inhibition ([13]; at 50.0 µM): 35.2%

O=C1C(=O)c2cccc([N+](=O)[O-])c2-c2ccccc21
growth inhibition ([1]; at 1.2 µM): 6% | growth inhibition ([1]; at 3.7 µM): -4% | growth inhibition ([1]; at 11.0 µM): 37% | growth inhibition ([1]; at 33.0 µM): 99% (active) | growth inhibition ([1]; at 100.0 µM): 97% (active) | growth inhibition ([2]; at 1.2 µM): 2% | growth inhibition ([2]; at 3.7 µM): 20% | growth inhibition ([2]; at 11.0 µM): 18% | growth inhibition ([2]; at 33.0 µM): 100% (active) | growth inhibition ([2]; at 100.0 µM): 98% (active) | growth inhibition ([3]; at 1.2 µM): -2% | growth inhibition ([3]; at 3.7 µM): -14% | growth inhibition ([3]; at 11.0 µM): 24% | growth inhibition ([3]; at 33.0 µM): 99% (active) | growth inhibition ([3]; at 100.0 µM): 98% (active) | growth inhibition ([14]; at 1.2 µM): 2% | growth inhibition ([14]; at 3.7 µM): -2% | growth inhibition ([14]; at 11.0 µM): 6% | growth inhibition ([14]; at 33.0 µM): 99% (active) | growth inhibition ([14]; at 100.0 µM): 98% (active) | growth inhibition ([4]; at 1.2 µM): -78% | growth inhibition ([4]; at 3.7 µM): -4% | growth inhibition [4, 17]: 19% | growth inhibition ([4]; at 11.0 µM): 55% | growth inhibition ([4]; at 33.0 µM): 99% (active) | growth inhibition [4, 18]: 98% (active) | growth inhibition ([4]; at 50.0 µM): 98.5% (active) | growth inhibition ([4]; at 100.0 µM): 96% (active) | growth inhibition ([6]; at 1.2 µM): 11% | growth inhibition ([6]; at 3.7 µM): 20% | growth inhibition ([6]; at 11.0 µM): 62% | growth inhibition ([6]; at 33.0 µM): 99% (active) | growth inhibition ([6]; at 100.0 µM): 98% (active) | growth inhibition [7, 17]: 31% | growth inhibition [7, 18]: 99% (active) | growth inhibition ([7]; at 50.0 µM): 98.9% (active) | growth inhibition ([15]; at 1.2 µM): -6% | growth inhibition ([15]; at 3.7 µM): -5% | growth inhibition ([15]; at 11.0 µM): -1% | growth inhibition ([15]; at 33.0 µM): 99% (active) | growth inhibition ([15]; at 100.0 µM): 98% (active) | growth inhibition [8, 17]: 1% | growth inhibition [8, 18]: 98% (active) | growth inhibition ([8]; at 50.0 µM): 97.8% (active) | growth inhibition ([9]; at 1.2 µM): 32% | growth inhibition ([9]; at 3.7 µM): 35% | growth inhibition [9, 17]: 53% | growth inhibition ([9]; at 11.0 µM): 47% | growth inhibition ([9]; at 33.0 µM): 99% (active) | growth inhibition [9, 18]: 98% (active) | growth inhibition ([9]; at 50.0 µM): 98.8% (active) | growth inhibition ([9]; at 100.0 µM): 99% (active) | growth inhibition ([10]; at 1.2 µM): 30% | growth inhibition ([10]; at 3.7 µM): 47% | growth inhibition ([10]; at 11.0 µM): 66% | growth inhibition ([10]; at 33.0 µM): 99% (active) | growth inhibition ([10]; at 100.0 µM): 98% (active) | growth inhibition ([11]; at 1.2 µM): -3% | growth inhibition ([11]; at 3.7 µM): -1% | growth inhibition ([11]; at 11.0 µM): 3% | growth inhibition ([11]; at 33.0 µM): 99% (active) | growth inhibition ([11]; at 100.0 µM): 98% (active) | growth inhibition ([12]; at 1.2 µM): 16% | growth inhibition ([12]; at 3.7 µM): 11% | growth inhibition ([12]; at 11.0 µM): 35% | growth inhibition ([12]; at 33.0 µM): 99% (active) | growth inhibition ([12]; at 100.0 µM): 96% (active) | growth inhibition [13, 17]: 37% | growth inhibition [13, 18]: 98% (active) | growth inhibition ([13]; at 50.0 µM): 98.8% (active) | growth inhibition ([16]; at 1.2 µM): 1% | growth inhibition ([16]; at 3.7 µM): 6% | growth inhibition ([16]; at 11.0 µM): 15% | growth inhibition ([16]; at 33.0 µM): 99% (active) | growth inhibition ([16]; at 100.0 µM): 98% (active)
